Data: PubChem BioAssay AID1076 (NMMLSC, 2008)
Active and inactive are the calls of the source.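 How the source made its calls: active means cell event count below 40, meaning activity score above 60 where score is 100 minus count; inactive means the rest.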

Experiment: cytotoxicity in LNCaP prostate cells – cell-based, cell event count, single point, cytotoxicity control for prostate differentiation activator project, confirmation (AID 1076);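 further: counts scatter-gated live cells after medium removal discards detached dead cells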
Conditions: LNCaP cell loss, flow cytometry event count, 4 d, stronger effect = lower value

Row | SMILES | cell event count (at 100 µM) | cell event count (event count, at 10 µM)
1 | O=C(COc1ccc2ccccc2c1)N1CCN(C2CCN(Cc3ccccc3)CC2)CC1 | 35 (inactive) | 324
2 | Cc1cc(OCC(=O)O)c2c3c(c(=O)oc2c1)CCCC3 | 175 (inactive) | 157
3 | Cc1nc2ccccc2c(=O)n1-c1ccc(F)cc1 | 282 (inactive) | 155
4 | C[C@H]1CCC/C=C/C2C[C@H](O)CC2[C@H](O)/C=C/C(=O)O1 (stereo not given in full) | 23 (active) | 26
5 | Cc1ccc2c(c1)[C@@H]1CN(C)CC[C@@H]1N2C(=O)Nc1cccc(C(F)(F)F)c1 | 13 (inactive) | 122
6 | CCn1c(=O)cc(OCC(=O)N2CCC3(CC2)OCCO3)c2ccccc21 | 210 (inactive) | 411
7 | Cc1ccc(Cn2c(C)c3cnn(CC(=O)N4CCC5(CC4)OCCO5)c(=O)c3c2C)cc1 | 66 (inactive) | 202
8 | Clc1ccc(COC(Cn2ccnc2)c2ccc(Cl)cc2Cl)cc1 (stereo not given) | 11 (inactive) | 82
9 | CCn1c(=O)cc(OCC(=O)N2CCN(Cc3ccc4c(c3)OCO4)CC2)c2ccccc21 | 12 (inactive) | 240
10 | CCOc1ccc(C2SCC(=O)Nc3c2c(=O)[nH]n3C2CCCCCC2)cc1 (stereo not given) | 18 (inactive) | 101
